These results are taken from PubChem BioAssay (NCI).

Compounds without any hit were thinned out: in the full panel of roughly 83,000, 20% have a hit.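 The endpoint reported here, percent growth, reads 100 for growth as untreated, 0 for no net growth and -100 for all cells dead.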 Unmarked numbers belong to inactive results. Active and inactive are the calls of the source. The calls were made as follows: active = growth percent below 10; inactive = the rest.

Some test systems named below: RPMI-8226 leukemia; OVCAR-8 ovarian; OVCAR-5 ovarian; OVCAR-4 ovarian; SK-OV-3 ovarian; IGROV1 ovarian; OVCAR-3 ovarian; HS 578T breast; NCI/ADR-RES ovarian; T-47D breast; BT-549 breast; MDA-MB-435 melanoma; SW-620 colon; MCF7 breast; HCT-116 colon; HCC-2998 colon; KM12 colon.
Common to all, as to test: NCI-60 one-dose screen, 48 h (100 = growth as untreated, 0 = no growth, -100 = all killed)
Details in all cases: 10 µM unless noted

Regarding `CCN=C1C=CC(=C(c2ccc(N(C)C)cc2)c2ccc(N(C)C)cc2)c2ccccc21`, the growth with RPMI-8226 leukemia was -22.9% (active); with OVCAR-8 ovarian, -8.37% (active); in the assay on OVCAR-5 ovarian, 4.09% (active); in the assay with OVCAR-4 ovarian it was 16.3%; in the assay on SK-OV-3 ovarian, -35.2% (active); with IGROV1 ovarian, -7.04% (active). For the same molecule, the growth in the assay on OVCAR-3 ovarian is -60.9% (active); in the assay with HS 578T breast it was -29.8% (active); in the assay with NCI/ADR-RES ovarian it was 12.3%; with T-47D breast it was -22.8% (active); with BT-549 breast it was -35.2% (active); in the assay with MDA-MB-435 melanoma, -35.2% (active). For the same molecule, the growth in the assay with SW-620 colon was -9.44% (active); with MCF7 breast, -9.8% (active); with HCT-116 colon, -51.6% (active); in the assay on HCC-2998 colon it was -40.8% (active); in the assay on KM12 colon, -86.1% (active).
For the molecule `O=C(Cn1nnc([N+](=O)[O-])n1)c1ccccc1`, the growth with RPMI-8226 leukemia is 40.6%; in the assay on OVCAR-8 ovarian, 101%; with OVCAR-5 ovarian, 114%; in the assay with OVCAR-4 ovarian it was 91.5%; with SK-OV-3 ovarian it was 99.8%; with IGROV1 ovarian, 96.1%. Further, the growth is 100% with OVCAR-3 ovarian; 106% with HS 578T breast; 98.4% with NCI/ADR-RES ovarian; 78.9% with T-47D breast; 113% with BT-549 breast; 85.4% in the assay with MDA-MB-435 melanoma. Also, the growth in the assay with SW-620 colon was 91.1%; in the assay on MCF7 breast it was 80.9%; in the assay on HCT-116 colon it was 60%; with HCC-2998 colon, 102%; with KM12 colon it was 95.9%.
With `CCN1CCN(CC(=O)Nc2nc3ccc(NCc4ccc(Br)cc4)cc3s2)CC1`, the growth in the assay on RPMI-8226 leukemia was 41.8%; in the assay with OVCAR-8 ovarian it was 81.8%; with OVCAR-5 ovarian, 76%; in the assay with OVCAR-4 ovarian it was 72.9%; in the assay with SK-OV-3 ovarian, 90%; in the assay with IGROV1 ovarian it was 86.8%. Further, the growth was 57.2% in the assay on OVCAR-3 ovarian; 81.3% in the assay with HS 578T breast; 79.3% in the assay with NCI/ADR-RES ovarian; 48.1% in the assay on T-47D breast; 85.7% in the assay on BT-549 breast; -6.35% (active) with MDA-MB-435 melanoma. The growth in the assay with SW-620 colon was 5.94% (active); in the assay with MCF7 breast, 10.3%; with HCT-116 colon, 17.8%; with HCC-2998 colon, 62.6%; in the assay on KM12 colon, 52.8%.
Consider `COc1cc(Nc2ncccc2NC(=O)c2cn(Cc3cccc(Oc4ccccc4)c3)nn2)cc(OC)c1`, for which the growth with RPMI-8226 leukemia was 71.6%; in the assay with OVCAR-8 ovarian, 87.8%; in the assay on OVCAR-5 ovarian it was 107%; in the assay on OVCAR-4 ovarian it was 92.7%; in the assay with SK-OV-3 ovarian, 96.2%; with IGROV1 ovarian, 99.3%. Further, the growth with OVCAR-3 ovarian is 85.3%; with HS 578T breast it was 79.3%; in the assay on NCI/ADR-RES ovarian, 76%; with T-47D breast, 65%; with BT-549 breast, 85.5%; in the assay on MDA-MB-435 melanoma, -6.08% (active). For the same molecule, the growth in the assay with SW-620 colon is 86.1%; with MCF7 breast, 49.3%; with HCT-116 colon it was 91.1%; with HCC-2998 colon, 71.6%; in the assay on KM12 colon it was 62.2%.
As to `COc1cccc(NC(=O)c2cccc(C3CCc4c(cc(OC)c(OC)c4OC)O3)c2)c1` (stereo not drawn), the growth was 28.4% in the assay on RPMI-8226 leukemia; 54.5% in the assay on OVCAR-8 ovarian; 81.8% with OVCAR-5 ovarian; 56.7% with OVCAR-4 ovarian; 71.7% in the assay with SK-OV-3 ovarian; 65.6% with IGROV1 ovarian. Also, the growth in the assay with OVCAR-3 ovarian is 81.1%; in the assay on HS 578T breast, 86.6%; in the assay on NCI/ADR-RES ovarian, 55.9%; in the assay on T-47D breast, 20.5%; in the assay on BT-549 breast, 41.5%; with MDA-MB-435 melanoma it was 79.6%. Besides, the growth in the assay with SW-620 colon was 100%; in the assay on MCF7 breast it was 74.3%; with HCT-116 colon, 62.4%; in the assay with HCC-2998 colon, 81.4%; in the assay with KM12 colon it was 81.5%.
Consider `COc1cc(N2C(=O)[C@H](c3ccccc3)C2c2ccc(SC)cc2)cc(OC)c1OC` (stereo partly drawn), for which the growth is -9.2% (active) in the assay on RPMI-8226 leukemia; 4.09% (active) in the assay with OVCAR-8 ovarian; 56.8% with OVCAR-5 ovarian; 48.6% with OVCAR-4 ovarian; 8.14% (active) in the assay on SK-OV-3 ovarian; 13.7% with IGROV1 ovarian. Also, the growth is 8.73% (active) with OVCAR-3 ovarian; 20.6% in the assay on HS 578T breast; 9.89% (active) in the assay with NCI/ADR-RES ovarian; 61.9% with T-47D breast; -6.28% (active) in the assay on BT-549 breast; -23.7% (active) with MDA-MB-435 melanoma. Further, the growth with SW-620 colon was 25.2%; with MCF7 breast, 6.93% (active); in the assay on HCT-116 colon, 0.933% (active); with HCC-2998 colon it was 12.6%; in the assay on KM12 colon it was 10.2%.
In the case of `C=NNc1ccccc1`, the growth in the assay with RPMI-8226 leukemia was 97.6%; in the assay with OVCAR-8 ovarian, 95.1%; with OVCAR-5 ovarian, 109%; in the assay with OVCAR-4 ovarian, 102%; in the assay on SK-OV-3 ovarian, 102%; in the assay on IGROV1 ovarian it was 88.7%. The growth in the assay on OVCAR-3 ovarian is 102%; with HS 578T breast, 97.7%; with NCI/ADR-RES ovarian it was 84.4%; with T-47D breast, 90.6%; in the assay with BT-549 breast, 91.6%; in the assay on MDA-MB-435 melanoma, 105%. Besides, the growth with SW-620 colon was 102%; with MCF7 breast, 83.3%; in the assay on HCT-116 colon, 80.7%; in the assay with HCC-2998 colon, 94.5%; in the assay with KM12 colon, 80.5%.
For `COc1ccc2c(c1)c(-c1ccc(-c3cn(C)c4ccc(OC)cc34)[nH]1)cn2C`, the growth in the assay with RPMI-8226 leukemia is 2.15% (active); in the assay on OVCAR-8 ovarian it was 7.19% (active); in the assay with OVCAR-5 ovarian it was 30.9%; in the assay on OVCAR-4 ovarian, -40.3% (active); in the assay on SK-OV-3 ovarian, 50.9%; in the assay with IGROV1 ovarian it was 23.1%. Moreover, the growth in the assay with OVCAR-3 ovarian was -42% (active); in the assay with HS 578T breast, -13% (active); in the assay on NCI/ADR-RES ovarian, 3.06% (active); with T-47D breast, -51.2% (active); in the assay with BT-549 breast, -28.1% (active); in the assay with MDA-MB-435 melanoma it was 41.8%. Besides, the growth was -48.6% (active) with SW-620 colon; 38.9% in the assay with MCF7 breast; 4.08% (active) in the assay with HCT-116 colon; -3.55% (active) with HCC-2998 colon; 9.21% (active) in the assay on KM12 colon.
Take `O=C(CCCCCCN1CC(=O)N2[C@@H](c3ccc(Cl)cc3)c3[nH]c4ccccc4c3C[C@H]2C1=O)NO`: the growth is 22.4% in the assay with RPMI-8226 leukemia; 57.7% with OVCAR-8 ovarian; 69.9% in the assay on OVCAR-5 ovarian; 59.3% with OVCAR-4 ovarian; 82.9% in the assay with SK-OV-3 ovarian; 66.7% with OVCAR-3 ovarian. The growth in the assay with HS 578T breast is 67.9%; in the assay on NCI/ADR-RES ovarian, 93%; in the assay on T-47D breast it was 42.1%; in the assay with BT-549 breast it was 77.2%; in the assay on MDA-MB-435 melanoma, 53.9%; with SW-620 colon it was 62.9%. Moreover, the growth in the assay with MCF7 breast is 46.2%; in the assay on HCT-116 colon, 38.6%; with HCC-2998 colon, 81.2%; with KM12 colon, 75.1%.
Consider `CS(=O)(=O)Cc1cnc(C2OCCO2)s1`, for which the growth with RPMI-8226 leukemia is 109%; with OVCAR-8 ovarian, 104%; in the assay with OVCAR-5 ovarian, 106%; with OVCAR-4 ovarian it was 100%; in the assay with SK-OV-3 ovarian, 139%; in the assay on IGROV1 ovarian, 97.5%. Also, the growth with OVCAR-3 ovarian is 96.3%; in the assay on HS 578T breast it was 106%; with NCI/ADR-RES ovarian it was 103%; with T-47D breast, 129%; in the assay with MDA-MB-435 melanoma, 109%; with SW-620 colon, 113%. The growth in the assay with MCF7 breast was 96.4%; in the assay with HCT-116 colon, 98.8%; in the assay with HCC-2998 colon, 107%; in the assay with KM12 colon, 88.9%.
On to `O=C(/C=C\c1ccco1)/C=C/c1ccco1`, for which the growth with RPMI-8226 leukemia was 99.1%; in the assay with OVCAR-8 ovarian, 99.8%; in the assay on OVCAR-5 ovarian, 95.1%; in the assay with OVCAR-4 ovarian, 105%; with SK-OV-3 ovarian, 104%; in the assay with IGROV1 ovarian it was 110%. In addition, the growth in the assay on OVCAR-3 ovarian was 134%; in the assay with HS 578T breast, 105%; in the assay with NCI/ADR-RES ovarian it was 105%; in the assay with T-47D breast, 112%; with BT-549 breast, 101%; in the assay with MDA-MB-435 melanoma it was 98.3%. Moreover, the growth in the assay on SW-620 colon was 103%; in the assay with MCF7 breast, 101%; in the assay on HCT-116 colon, 105%; in the assay with HCC-2998 colon it was 101%; in the assay on KM12 colon it was 106%.
Regarding `O=C(Nc1ncc(Cc2ccccc2Cl)s1)c1cccs1`, the growth with RPMI-8226 leukemia was 73.5%; in the assay with OVCAR-8 ovarian, 85.7%; in the assay on OVCAR-4 ovarian, 74.4%; with SK-OV-3 ovarian, 81.7%; in the assay with IGROV1 ovarian, 72.3%; with OVCAR-3 ovarian it was 79.2%. The growth with HS 578T breast is 74.4%; in the assay on NCI/ADR-RES ovarian, 53.7%; in the assay on T-47D breast, 56.1%; in the assay with BT-549 breast, 68.7%; in the assay on MDA-MB-435 melanoma it was 3.49% (active); in the assay on SW-620 colon, 58.6%. Moreover, the growth with MCF7 breast was 46.3%; in the assay with HCT-116 colon, 58.1%; with HCC-2998 colon, 72.8%; in the assay with KM12 colon it was 29.3%.
On to `CC[C@H](C)[C@H](NC(=O)[C@H](CCCNC(=N)N)NC(=O)[C@H](Cc1c[nH]c2ccccc12)NC(=O)[C@@H](NC(=O)[C@H](CCCCN)NC(=O)[C@H](CCCCN)NC(=O)[C@@H](NC(=O)[C@@H](NC(=O)[C@@H](NC(=O)[C@H](CCCCN)NC(=O)[C@H](Cc1ccccc1)NC(=O)[C@H](CCCCN)NC(=O)[C@H](CCCCN)NC(=O)[C@H](Cc1ccccc1)NC(=O)[C@@H](NC(=O)[C@@H](N)CCCCN)[C@@H](C)CC)[C@@H](C)O)[C@@H](C)CC)[C@@H](C)CC)C(C)C)C(=O)N[C@@H](Cc1ccccc1)C(=O)NCC(=O)N[C@@H](CCCNC(=N)N)C(=O)N[C@@H](Cc1ccccc1)C(N)=O`, for which the growth with RPMI-8226 leukemia was -18% (active); in the assay with OVCAR-8 ovarian, 0.804% (active); with OVCAR-5 ovarian, -46.1% (active); with OVCAR-4 ovarian, -31.3% (active); in the assay on SK-OV-3 ovarian, 13.9%; with IGROV1 ovarian, -25.8% (active). For the same molecule, the growth in the assay with OVCAR-3 ovarian was -23.8% (active); with HS 578T breast, -21.3% (active); in the assay with NCI/ADR-RES ovarian, -11.9% (active); in the assay with T-47D breast, -30.1% (active); with BT-549 breast, 32.5%; in the assay with MDA-MB-435 melanoma it was -17% (active). Moreover, the growth was -14.9% (active) in the assay on SW-620 colon; -17% (active) in the assay on MCF7 breast; -3.28% (active) in the assay on HCT-116 colon; 10.6% in the assay on HCC-2998 colon; -25.6% (active) in the assay on KM12 colon.
